Test results reported in PubChem BioAssay (NCI).
Compounds without any hit were thinned out: in the full panel of roughly 83,000, 20% have a hit.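 Growth was measured after 48 h exposure to one concentration of compound in 96-well plates. Values under 10 count as active.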 A number with no mark means an inactive call. Activity calls are given as the source filed them.

Tests used:
Test in all cases: NCI-60 one-dose screen, 48 h (100 = growth as untreated, 0 = no growth, -100 = all killed)
Details in all cases: 10 µM unless noted
[1] = test system: SK-MEL-2 melanoma
[2] = test system: EKVX NSCLC
[3] = test system: SN12C renal
[4] = test system: UO-31 renal
[5] = test system: TK-10 renal
[6] = test system: ACHN renal
[7] = test system: CAKI-1 renal
[8] = test system: A498 renal
[9] = test system: CCRF-CEM leukemia
[10] = test system: MOLT-4 leukemia
[11] = test system: SR leukemia
[12] = test system: RPMI-8226 leukemia
[13] = test system: OVCAR-8 ovarian
[14] = test system: OVCAR-5 ovarian
[15] = test system: OVCAR-4 ovarian
[16] = test system: SK-OV-3 ovarian
[17] = test system: IGROV1 ovarian
[18] = test system: OVCAR-3 ovarian
[19] = test system: HS 578T breast
[20] = test system: NCI/ADR-RES ovarian

SMILES	growth [1]	growth [2]	growth [3]	growth [4] [%]	growth [5] [%]	growth [6]	growth [7] [%]	growth [8]	growth [9]	growth [10]	growth [11]	growth [12]	growth [13]	growth [14]	growth [15] [%]	growth [16] [%]	growth [17]	growth [18]	growth [19] [%]	growth [20]
CC/C=C1/C(=O)C=C[C@@H]1C/C=C\CCCC(=O)OC	90.7%	101%	18.8%	77.9	107	46.9%	60.6	102%	-6.12% (active)	3.09% (active)	4.16% (active)	-5.45% (active)	25.7%	112%	96.9	117	105%	51.4%	43	57.7%
COc1ccc2[nH]cc(-c3nc(-c4cn(C)c5ccncc45)cs3)c2c1	93%	-14.1% (active)	96.2%	77.6	78.6	83.9%	67.2	89.1%	-20.3% (active)	63%	-11.2% (active)	-40.3% (active)	-9.37% (active)	103%	24.1	112	-38.5% (active)	117%	101	62.1%
Cc1cc2nc(-c3c(-c4ccc(F)cc4)nc4sccn34)[nH]c2cc1C	100%	103%	98.6%	78.6	86	93.6%	89.9	89.2%	90.1%	83.4%	83.2%	87.9%	96%	111%	94.7	94.9	95.9%	102%	103	91.6%
O=C(O)CCCn1c(SCc2c(Cl)cccc2Cl)nc2ccsc2c1=O	31.3%	52.2%	53.3%	37.5	48	46.7%	30.6	-1.92% (active)	19.6%	21.7%	9.9% (active)	19.2%	28.8%	50.7%	70.7	34.3	44.9%	-20.4% (active)	11.9	4.6% (active)
CC(=O)N(Cc1ccccc1)c1nc2ccc(O)c(CN(C)C)c2s1	108%	89%	99.2%	77	99.6	96.8%	82.8	66%	106%	112%	106%	95.2%	103%	100%	97.6	104	93.9%	105%	92.6	93.5%
O=C1Nc2ccc(F)cc2/C1=C\c1nc(-c2ccccc2F)n2ccccc12	38.3%	102%	87.1%	77.6	97.5	8.93% (active)	68.4	111%	70.8%	81.2%	66.7%	96.8%	80.6%	67.2%	110	101	75.5%	126%	103	74.4%
Cc1cc(C(=O)Nc2cc(Nc3ncccc3-c3ncnc4nc[nH]c34)ccc2F)cc(C(F)(F)F)c1	6.72% (active)	67.1%	55.7%	94.1	68	45.1%	15.4	-26.9% (active)	62.3%	47.2%	51.3%	53.8%	57.2%	33.3%	47.7	87.2	103%	68%	38.1	52.1%
COc1ccc(Cc2nnc(Nc3nc4ccccc4s3)s2)cc1	107%	96.1%	94.2%	81.2	103	97.2%	96.1	97.8%	97.7%	105%	60.6%	107%	103%	89.1%	105	115	94%	103%	94.6	95.7%
CC(C)(C)C(=O)/C=C/c1ccc([N+](=O)[O-])cc1	89.2%	89.3%	92.1%	76.5	91.4	57.3%	96.1	91%	44.3%	75.4%	8.57% (active)	23.5%	76.8%	108%	91.5	98.7	96%	84.9%	90.2	60.2%
Cc1cc(N2CCCCC2)nc(N2CCN(CC(=O)Nc3ccc4c(ccn4Cc4ccccc4)c3)CC2)n1	65.6%	62.1%	64.2%	30	84	76.6%	56.3	8.63% (active)	64.5%	52.6%	64%	53.4%	36.6%	88.7%	54.2	62.3	64.5%	68.7%	66.7	47.9%
O=C(CN1C(=O)NC2NC(=O)NC21)N/N=C/c1ccc(Cl)cc1Cl (configuration not stated)	113%	101%	104%	84.3	101	105%	88.2	112%	107%	105%	109%	104%	109%	105%	103	102	103%	104%	103	104%
CCN(CC)CCCNCc1cc(-c2ccccc2)nc2cc(Cl)ccc12	-61.9% (active)	80.9%	38.2%	11	42.8	66.2%	50.5	22.3%	10.4%	13.6%	13.6%	3.47% (active)	28.8%	87.5%	67.8	75.6	28.9%	61.7%		23.2%
COc1ccc(/C(C)=C(\c2ccc(OCCN3CCCCCC3)cc2)c2ccc(OC(=O)c3ccccc3)cc2)cc1	54.6%	74.4%	56.2%	26.2	74.5	72.3%	52.9	82.1%	26.8%	17.4%	-8.34% (active)	19.5%	56.5%	72.1%	42.6	81.4	46.7%	64.6%		60.7%
N=C(N)c1ccc(-c2ccc(-c3ccc(Cl)cc3)o2)o1	82.1%	68.3%	-58.9% (active)	46	72.1	28.3%	54.2	61.3%	-20.3% (active)	-28.9% (active)	-28.8% (active)	-6.54% (active)	-55.4% (active)	3.3% (active)	46.2	81.2	37.7%	-86.1% (active)	78.6	-50.6% (active)
CCOC(=O)/C=C/c1c(C)[nH]c(=O)[nH]c1=O	30.1%	77.6%	95.4%	102	95.5	1.8% (active)	63.8	111%	89.3%	61.3%	69.6%	110%	83.2%	71.8%	97.5	99.4	112%	118%		81.9%
